Rows were chosen to be rich in hits. Some 4.6% of all compounds tested hit in one or more screens of this group.
D1 antag – antagonists of human D1 dopamine receptor | P21728 | HEK293 TREx D1 cells, calcium flux, dopamine EC80; active compounds read low | activity change, negative = inhibition, % at 10 µM | actives 3.2% (n = 360,000) | AID 504652; in the data active = activity change below about -30%; also: % is scaled to controls: 0 for no effect and ±100 for the full control effect
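Cells carrying a force-coupled, tetracycline-inducible human D1 receptor report calcium flux. Each well gets a 10 s baseline, compound with 180 s monitoring, then an EC80 dopamine stimulus with a second 180 s kinetic read.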
D1 PAM – potentiators of human D1 dopamine receptor. P21728. HEK293 TREx D1 cells, calcium flux, dopamine EC20 potentiation. potentiation, % at 10 µM. actives 0.036% (n = 360,000). AID 504651; in the data active = potentiation above about 30%; also: 0% is about no effect
Epigenetic reg – derepresses silenced GFP reporter in murine cells | murine LDR cells, GFP reporter derepression, 30 h | Potency, µM (top dose mostly 53.9 µM), for inactives: at the top dose GFP activation, actives largely listed as activators | actives 0.2% (n = 280,000); active = well fitted activation curve with a large enough effect; inconclusive = small, poorly fitted or top-dose-only effect; also: potency is read from the fitted curve at half-maximal effect; % of control where 0% means no effect; nearly all actives have a fitted effect of over 60% in size
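Derepression of a silenced CMV-GFP reporter in murine LDR cells is scored by enumerating GFP-positive cells with a laser-scanning microplate cytometer after 30 hours of treatment at 37 C.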
D1 ag – activates the human D1 dopamine receptor; activation, % at 2 µM; AID 504660; actives 1% (n = 360,000); HEK293 T-REx D1 cells, calcium flux, agonist mode; also: 0% is about no effect
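Inducible HEK293 T-REx D1 cells, force-coupled to calcium signalling, were plated at 4000 cells/well with tetracycline and held overnight at 30 C. After no-wash calcium dye loading, compound-evoked calcium rise over 180 s flagged agonists.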
TRHR PAM – allosteric enhancers of human TRH receptor. P34981. TRHR cells, fluo-8 calcium fluorescence, EC20 TRH enhancement. enhancement, % at 2 µM. actives 0.66% (n = 360,000). AID 493056; in the data active = enhancement above about 30%; also: 0% is about no effect
Target sequence (P34981 whole entry, looked up): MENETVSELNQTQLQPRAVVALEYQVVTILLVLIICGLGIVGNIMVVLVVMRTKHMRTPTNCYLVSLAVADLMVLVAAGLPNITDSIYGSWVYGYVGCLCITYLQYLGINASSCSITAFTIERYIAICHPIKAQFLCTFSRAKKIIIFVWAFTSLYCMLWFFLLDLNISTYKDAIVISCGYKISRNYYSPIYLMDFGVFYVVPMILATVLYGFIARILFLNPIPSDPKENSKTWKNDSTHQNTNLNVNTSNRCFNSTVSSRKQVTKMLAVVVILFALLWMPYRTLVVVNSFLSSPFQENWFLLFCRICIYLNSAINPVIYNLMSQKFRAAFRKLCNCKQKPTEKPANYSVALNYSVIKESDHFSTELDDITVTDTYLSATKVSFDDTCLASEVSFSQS
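Enhancer read-out: after compound pinning and an initial kinetic agonist-mode read, an EC20 of TRH (10 nM final) was injected and fluo-8 calcium signal (Ex 480/Em 530) followed at 1 s/cycle for 100 cycles in TRHR-expressing cells.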
TRHR agonist – TRH receptor (human) agonism; P34981; TRHR cells, calcium flux fluo-8, FDSS agonist mode; activation, % at 2 µM; actives 0.18% (n = 360,000); also: 0% is about no effect
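TRHR-expressing cells loaded with fluo-8 calcium dye; 23 nL library compound pin-transferred, kinetic FDSS fluorescence (Ex 480/Em 530) recorded about 180 s for agonist-induced calcium release, before a 10 nM TRH EC20 addition for potentiator mode.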
The depositor's hits bear a star; u = inconclusive; x = no result shown; [ ] = another dose, or the depositor's remark. Rule as the data show it, unless noted: active = activation above about 30%; inactive = the rest.

SMILES | D1 antag | D1 PAM | Epigenetic reg | D1 ag | TRHR PAM | TRHR agonist
COc1ccc2cc(-c3nnc(Nc4ccccc4)s3)c(=O)oc2c1 | -12.7 | -0.1 | -0.2% | 3.0 | 0.2 | 1.4
CCn1c2ccccc2c2nnc(SCC(=O)Nc3ccccc3OC)nc21 | -32.9* | -0.7 | -1.6% | 4.6 | -4.6 | 0.1
CCCS(=O)(=O)N1CC(=O)N(c2cc(C)cc(C)c2)C(C)(C(=O)NC2CCCCCC2)C1 (centres undefined) | -31.2* | -0.5 | -0.4% | -1.7 | -4.1 | -0.5
COc1cccc(OCC(=O)NCCS(=O)(=O)N2CCN(c3ccccc3F)CC2)c1 | -8.1 | -2.4 | 1.7% | -0.6 | -0.1 | -0.8
CC(=O)Nc1ccc2[nH]c3ccccc3c2c1 | 5.2 | 1.1 | -1.0% | -1.6 | -2.1 | 0.0
CC(=O)c1cccc(NC(=O)c2cc(C(C)C)on2)c1 | -36.1* | 0.5 | 2.7% | 3.4 | 1.9 | 0.1
NNc1nc(Nc2ccccc2)nc(Nc2ccccc2)n1 | -30.5* | -4.8 | -0.4% | 0.4 | -1.0 | -0.1
COc1ccc(CCNCc2ccccc2N2CCCC2)cc1 | 10.1 | 1.9 | x | 0.8 | -4.8 | -0.6
Cc1cccc(/N=C/c2sc3ccccc3c2O)n1 | 2.8 | -5.8 | 4.3% | 51.8* | 14.3 | 10.5
CCC(=O)c1ccc(N2CCCCC2)c(F)c1 | -54.7* | -4.5 | 1.0% | -0.8 | -1.1 | -0.3
CCOc1ccc(C(=O)Cn2c(=O)n3nc(CCn4nc(C)cc4C)nc3c3cc(OC)c(OC)cc32)cc1 | -12.8 | 1.1 | -1.1% | -0.7 | 13.4 | 0.4
O=C(Nc1ccccc1C(F)(F)F)N1CCC(CN2CCc3ccccc3C2)CC1 | -5.7 | 6.3 | -1.2% | 30.4* | 1.4 | -0.2
COc1ccc(-c2nn(CCC#N)cc2C(=O)Nc2cccc(C(=O)O)c2)cc1OC | -36.4* | -5.2 | x | 1.7 | 9.0 | 0.5
O=C1c2ccccc2C(=O)c2c(Nc3ccc(CCO)cc3)ccc(O)c21 | -23.1 | -5.2 | 1.1% | 2.4 | -3.9 | -0.7
O=C(NCCc1ccccc1)c1ccc2c(c1)N(Cc1ccccc1)C(=O)c1ccccc1S2=O (centres undefined) | -1.1 | 2.0 | -1.1% | 8.1 | 1.2 | 0.8
Cc1nc(-c2ccc(S(=O)(=O)N(Cc3ccccc3)C(C)C)cc2)co1 | -5.7 | -6.1 | 2.2% | 10.0 | -2.2 | 0.3
Cc1nnsc1NC(=O)OCc1ccc(C(C)(C)C)cc1 | -32.4* | -2.5 | -0.2% | 7.9 | -5.9 | 0.2
CCOC(=O)c1[nH]c(C)c(CCC(=O)NCc2ccccc2Cl)c1C | -5.9 | -2.1 | -0.2% | 2.3 | 0.1 | -0.4
Cc1ccc(C(=O)NCCc2ccc(S(N)(=O)=O)cc2)cc1-n1cnc2cccnc21 | -9.1 | 1.1 | -0.5% | -0.3 | 5.4 | 0.1
CC(Oc1cccc(Cl)c1)C(=O)Nc1ccc(S(=O)(=O)N(C)C2CCN(C)CC2)cc1 (centres undefined) | -61.6* | -8.5 | x | 93.8* | 0.0 | 3.5
CO/N=C(\C)CCN1CCCCc2nc(C)c(C)cc21 | x | x | 0.0%[10.1 µM] | x | x | x
Cc1ccc(NC(=O)c2c(F)cccc2Cl)cc1NS(C)(=O)=O | -3.4 | -0.8 | -0.4% | 2.8 | 38.3* | -0.4
COc1ccc(-c2c(C)nn(Cc3ccccc3)c2N)cc1 | -8.8 | 1.4 | -3.4% | 0.5 | 30.3* | 0.1
Nc1n[nH]c(N)c1N=Nc1ccccc1F | -34.9* | 0.8 | x | 0.3 | 1.5 | 0.1
O=C(NCc1ccccc1F)C1CCCN(c2cnccn2)C1 (centres undefined) | -34.8* | 0.2 | x | 2.5 | 1.7 | -0.8
Nc1nc(CSc2nnnn2-c2ccccc2)nc(N2CCCc3ccccc32)n1 | -12.8 | -2.5 | -1.0% | 4.8 | 1.5 | 1.3
Cc1cccc(NC(=O)C2CCCN(S(=O)(=O)c3cnc[nH]3)C2)c1C (centres undefined) | -2.1 | 1.4 | 0.8% | 1.2 | 2.0 | 0.0
Cc1ccc(OC(=O)c2ccc(Br)o2)cc1 | -47.9* | 3.7 | 0.0% | 101.9* | -5.4 | 0.4
CC(=O)Oc1ccc(Cn2cnc3cc4ccccc4cc32)cc1 | -42.0* | -10.2 | 11.9% | 11.3 | 4.1 | 0.5

From PubChem BioAssay
